PubChem BioAssay (Tox21)
Results filed as inconclusive are left out. The source made the active and inactive calls. Unless noted, calls come from the whole dose curve; as a rule, active = well fitted curve in the direction sought with a large enough effect in the repeat runs; inconclusive = weak or mixed curves; inactive = no such curve, though single readings can be large; an effect the other way counts as inactive or inconclusive.

How the values were obtained:
[1] = target: Peroxisome proliferator-activated receptor delta (Homo sapiens) (UniProt Q03181); assay: qHTS assay to identify small molecule agonists of the peroxisome proliferator-activated receptor delta (PPARd) signaling pathway (AID 743212; calls by dose curve)
Outline: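 A PPARd-bla HEK293H line with beta-lactamase under an Upstream Activator Sequence is treated with compounds at 37 C. Substrate loading for 2 h at room temperature precedes the fluorescence measurement.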

[2] = qHTS assay to identify small molecule antagonists of the peroxisome proliferator-activated receptor delta (PPARd) signaling pathway - cell viability counter screen (AID 743213); note: nearly all actives have a fitted effect of over 50% in size
Outline: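 Viability counter-screen, qHTS format: PPARd-bla HEK293H, L165041 300 nM final, 17 h compound exposure at 37 C, CellTiter-Glo luminescence after 30 min RT.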

[3] = target: Peroxisome proliferator-activated receptor delta (Homo sapiens) (UniProt Q03181); assay: qHTS assay to identify small molecule antagonists of the peroxisome proliferator-activated receptor delta (PPARd) signaling pathway (AID 743215; active = well fitted inhibition curve with a large enough effect in the signal ratio in the repeat runs, not every such curve was filed as active; the % refers to the signal ratio;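 note: cells stimulated with agonist L165041 at 300 nM final during compound exposure; series mostly up to about 62 µM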)
Outline: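 Inhibition of L165041-driven (300 nM final) PPARd signaling is scored in HEK293H UAS-bla cells. Exposure lasts 17 h at 37 C; beta-lactamase activity is then read by FRET substrate fluorescence after 2 h at room temperature.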

[4] = target: Bile acid receptor (Homo sapiens) (UniProt Q96RI1); assay: qHTS assay to identify small molecule antagonists of the farnesoid-X-receptor (FXR) signaling pathway (AID 743217; active = well fitted inhibition curve with a large enough effect in the signal ratio in the repeat runs, not every such curve was filed as active; the % refers to the signal ratio)
Outline: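 Antagonist mode against 50 uM (final) chenodeoxycholic acid stimulation in FXR-bla HEK 293T cells, 16 h at 37 °C. Inhibition detected as reduced beta-lactamase activity via LiveBLAzer B/G FRET fluorescence after 2 h at room temperature.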

[5] = qHTS assay to identify small molecule agonists of the farnesoid-X-receptor (FXR) signaling pathway - cell viability counter screen (AID 743218); note: nearly all actives have a fitted effect of over 45% in size
Outline: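 Cytotoxicity counter-screen run in parallel, same wells: FXR-UAS-bla HEK 293T cells dosed 16 h at 37 C, viability read by CellTiter-Glo luminescence after 30 min at room temperature.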

[6] = target: Bile acid receptor (Homo sapiens) (UniProt Q96RI1); assay: qHTS assay to identify small molecule agonists of the farnesoid-X-receptor (FXR) signaling pathway (AID 743220; active = well fitted activation curve with a large enough effect in the signal ratio in the repeat runs, not every such curve was filed as active; the % refers to the signal ratio)
Outline: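 Beta-lactamase reporter under UAS control in GeneBLAzer FXR HEK 293T cells (5000/well) measured with LiveBLAzer FRET substrate after 2 h at room temperature. Compound exposure lasted 16 h at 37C.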

[7] = target: Vitamin D3 receptor (Homo sapiens) (UniProt P11473); assay: qHTS assay to identify small molecule agonists of the vitamin D receptor (VDR) signaling pathway (AID 743222; calls by dose curve)
Outline: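 Quantitative HTS agonist-mode screen: compounds in DMSO were pin-transferred onto VDR-bla cells and incubated 16 h at 37C, 5% CO2. Reporter activity was detected with LiveBLAzer B/G FRET substrate after 2 h at room temperature.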

[8] = target: Vitamin D3 receptor (Homo sapiens) (UniProt P11473); assay: qHTS assay to identify small molecule antagonists of the vitamin D receptor (VDR) signaling pathway (AID 743223; active = well fitted inhibition curve with a large enough effect in the signal ratio in the repeat runs, not every such curve was filed as active; the % refers to the signal ratio)
Outline: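 VDR-bla cells were plated, incubated 4 h at 37C, then given compound and 1alpha,25-dihydroxyvitamin D3 (3 nM final). After 16 h at 37C, LiveBLAzer B/G FRET substrate was added for 2 h at room temperature and fluorescence read.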

[9] = qHTS assay to identify small molecule agonists of the vitamin D receptor (VDR) signaling pathway - cell viability counter screen (AID 743224); note: series mostly up to about 63 µM; nearly all actives have a fitted effect of over 50% in size
Outline: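 Viability is measured in the same wells as the VDR-bla reporter assay: after 16 h compound treatment and 2 h substrate loading, CellTiter-Glo is added and luminescence read 30 min later.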

[10] = qHTS assay to identify small molecule antagonists of the vitamin D receptor (VDR) signaling pathway - cell viability counter screen (AID 743225); note: nearly all actives have a fitted effect of over 50% in size
Outline: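 VDR-bla HEK 293T cells, 4 h pre-incubation at 37C, then compound plus 1-alpha,25-dihydroxyvitamin D3 (3 nM final) for 16 h. After the beta-lactamase FRET read, CellTiter-Glo was added to the same wells; luminescence after 30 min at room temperature.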

[11] = qHTS assay to identify small molecule agonists of the NFkB signaling pathway (AID 1159509; active = well fitted curve in the direction sought with a large enough effect in the signal ratio in the repeat runs, not every such curve was filed as active; the % refers to the signal ratio; note: series mostly up to about 61 µM)
Outline: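 NFkB-bla ME-180 cells carry a beta-lactamase reporter under an NF-kB response element. They were plated overnight, then exposed to compounds for 5 h at 37 C. Read-out is LiveBLAzer FRET after 1.5 hr at room temperature (405 nm excitation; 460/530 nm emission).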

[12] = qHTS assay to identify small molecule agonists of the NFkB signaling pathway - cell viability counter screen (AID 1159515; calls by dose curve; note: series mostly up to about 61 µM; nearly all actives have a fitted effect of over 55% in size)
Outline: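 Multiplexed viability readout: after the 5 hr compound exposure and 1.5 hr FRET substrate step, CellTiter-Glo reagent went into the same NFkB-bla ME-180 wells; ATP luminescence was measured after 30 min at room temperature.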

[13] = qHTS assay to identify small molecule agonists of the endoplasmic reticulum stress response signaling pathway (AID 1159516; active = well fitted activation curve with a large enough effect in the signal ratio in the repeat runs, not every such curve was filed as active; the % refers to the signal ratio)
Outline: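 Tox21 10K library screened in quantitative HTS format on ESRE-bla HeLa cells, a beta-lactamase reporter under ER stress response element control; 5 hr treatment, FRET read.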

[14] = qHTS assay to identify small molecule agonists of the endoplasmic reticulum stress response signaling pathway - cell viability counter screen (AID 1159517; calls by dose curve; note: series mostly up to about 61 µM; nearly all actives have a fitted effect of over 50% in size)
Outline: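 CellTiter-Glo was added to wells already read for beta-lactamase FRET, and luminescence was recorded 30 min later. Cells: ESRE-bla HeLa, 1,500 per well, compound exposure 5 hr at 37 C.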

[15] = qHTS assay to identify small molecule antagonists of the retinoid-related orphan receptor gamma (ROR-gamma) signaling pathway - cell viability counter screen (AID 1159520); note: nearly all actives have a fitted effect of over 50% in size
Outline: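 Tet-on ROR gamma CHO cells (1,000/well) were plated 4 hr, given compounds in DMSO for 2 hr at 37 C, then induced with 1 uM final doxycycline for 16 hr. Viability was read as ATP by CellTiter-Glo luminescence after 30 min.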

[16] = target: Nuclear receptor ROR-gamma (Homo sapiens) (UniProt P51449); assay: qHTS assay to identify small molecule antagonists of the retinoid-related orphan receptor gamma (ROR-gamma) signaling pathway (AID 1159521)
Outline: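 Tet-on RORγ CHO cells carrying a ROR response element–luciferase reporter were pretreated with compounds for 2 h, then induced with 1 uM (final) doxycycline hyclate for 16 h at 37 C. Antagonism was read as decreased ONE-Glo luminescence.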

[17] = qHTS assay to identify small molecule agonists of the AP-1 signaling pathway - cell viability counter screen (AID 1159525; calls by dose curve; note: nearly all actives have a fitted effect of over 55% in size)
Outline: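 ME-180 AP-1-bla, 2500 cells/well, Opti-MEM + 0.5% dialyzed FBS; overnight 37 °C; cpd 15-pt titration, 5 h 37 °C; CellTiter-Glo 30 min RT; luminescence read; normalised to TOAB and DMSO controls.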

[18] = qHTS assay to identify small molecule agonists of the AP-1 signaling pathway (AID 1159526; calls by dose curve)
[19] = qHTS assay to identify small molecule agonists of the peroxisome proliferator-activated receptor delta (PPARd) signaling pathway - cell viability counter screen (AID 743211); note: nearly all actives have a fitted effect of over 55% in size
Outline: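 PPARd-bla HEK293H cells (UAS-beta-lactamase reporter) were treated with compounds for 17 h at 37 C. Viability was then read in the same wells by CellTiter-Glo luminescence after 30 min at room temperature.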

[20] = qHTS assay to identify small molecule antagonists of the farnesoid-X-receptor (FXR) signaling pathway - cell viability counter screen (AID 743221; active = well fitted cell-killing curve with a large enough effect in the repeat runs, not every such curve was filed as active; note: nearly all actives have a fitted effect of over 50% in size)
Outline: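 FXR-UAS-bla HEK 293T cells were treated with test compounds plus chenodeoxycholic acid (50 uM final) for 16 h at 37 C. Cell viability in the same wells was then read as CellTiter-Glo luminescence after 30 min at room temperature.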

Measured: Potency

Sequence of Bile acid receptor (Homo sapiens) (Q96RI1 whole entry, looked up): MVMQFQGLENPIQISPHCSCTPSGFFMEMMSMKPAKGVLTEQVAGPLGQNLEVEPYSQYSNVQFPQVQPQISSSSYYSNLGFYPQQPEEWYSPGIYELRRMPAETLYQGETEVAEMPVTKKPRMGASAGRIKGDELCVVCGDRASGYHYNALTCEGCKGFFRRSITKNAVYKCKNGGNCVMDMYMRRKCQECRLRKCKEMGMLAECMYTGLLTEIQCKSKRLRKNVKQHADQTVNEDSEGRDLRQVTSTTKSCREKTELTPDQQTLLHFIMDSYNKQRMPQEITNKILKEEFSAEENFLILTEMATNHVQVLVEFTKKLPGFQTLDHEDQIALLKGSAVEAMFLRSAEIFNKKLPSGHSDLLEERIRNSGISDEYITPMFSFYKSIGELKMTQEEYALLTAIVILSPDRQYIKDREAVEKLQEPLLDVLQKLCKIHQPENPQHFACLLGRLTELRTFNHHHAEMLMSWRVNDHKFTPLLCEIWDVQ
Sequence of Peroxisome proliferator-activated receptor delta (Homo sapiens) (Q03181 whole entry, looked up): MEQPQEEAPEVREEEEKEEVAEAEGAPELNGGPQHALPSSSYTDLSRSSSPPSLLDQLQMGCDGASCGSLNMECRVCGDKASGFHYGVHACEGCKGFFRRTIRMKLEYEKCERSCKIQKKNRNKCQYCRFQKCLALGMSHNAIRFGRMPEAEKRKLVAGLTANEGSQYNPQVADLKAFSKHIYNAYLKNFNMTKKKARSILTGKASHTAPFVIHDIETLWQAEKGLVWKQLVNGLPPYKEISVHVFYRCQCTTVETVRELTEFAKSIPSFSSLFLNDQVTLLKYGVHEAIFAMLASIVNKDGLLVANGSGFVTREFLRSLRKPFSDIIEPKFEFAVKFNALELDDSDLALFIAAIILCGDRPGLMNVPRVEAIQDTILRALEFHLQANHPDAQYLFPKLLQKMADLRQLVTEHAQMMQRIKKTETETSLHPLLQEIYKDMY
Sequence of Vitamin D3 receptor (Homo sapiens) (P11473 whole entry, looked up): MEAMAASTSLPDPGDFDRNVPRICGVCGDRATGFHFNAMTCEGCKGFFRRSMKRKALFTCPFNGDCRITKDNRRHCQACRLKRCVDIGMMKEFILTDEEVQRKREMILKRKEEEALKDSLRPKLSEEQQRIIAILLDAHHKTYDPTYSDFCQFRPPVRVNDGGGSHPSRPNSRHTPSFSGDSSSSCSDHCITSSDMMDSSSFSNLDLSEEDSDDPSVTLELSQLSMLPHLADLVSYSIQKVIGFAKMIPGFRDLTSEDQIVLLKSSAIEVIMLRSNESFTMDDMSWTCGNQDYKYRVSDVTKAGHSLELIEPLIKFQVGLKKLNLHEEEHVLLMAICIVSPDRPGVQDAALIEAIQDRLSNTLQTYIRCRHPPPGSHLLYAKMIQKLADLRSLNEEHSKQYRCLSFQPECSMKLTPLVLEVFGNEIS

C=CC(=O)OCCCCCCCC(C)C
not listed: [19] | [20]
inactive: all other assays above

CN(C)c1cccc(O)c1
not listed: [1] | [2] | [4] | [6] | [16] | [20]
inactive: all other assays above

C=C(C)C(=O)OCCCCCC
not listed: [1] | [3] | [4] | [6] | [10] | [16] | [20]
inactive: all other assays above

NCc1cccc(CN)c1
not listed: [1] | [19] | [20]
inactive: all other assays above

CS(=O)(=O)c1ccc([C@@H](O)[C@@H](CO)NC(=O)C(Cl)Cl)cc1
not listed: [4] | [6] | [10] | [16]
inactive: all other assays above

C[C@@H](O)[C@H]1C(=O)N2C(C(=O)O)=C(S[C@@H]3CN[C@H](C(=O)N(C)C)C3)[C@H](C)[C@H]12
not listed: [1] | [3] | [4] | [6] | [16]
inactive: all other assays above

Cc1cc(NS(=O)(=O)c2ccc(N)cc2)no1
not listed: [1] | [3] | [10] | [16]
inactive: all other assays above

c1ccc2[nH]cnc2c1
not listed: [16] | [19]
inactive: all other assays above

CC(C)(CO)COC(=O)C(C)(C)CO
not listed: [1] | [16] | [20]
inactive: all other assays above

CCCCOCCOCCOC(=O)CCCCC(=O)OCCOCCOCCCC
not listed: [1] | [16]
inactive: all other assays above

O=C(O)c1ccc([N+](=O)[O-])cc1
not listed: [19] | [20]
inactive: all other assays above

Cc1ccc(C)c(C)c1
not listed: [4] | [6] | [10]
inactive: all other assays above

O=S(=O)(O)CCS
not listed: [7] | [8] | [19] | [20]
inactive: all other assays above

Cc1cc(O)cc(C)c1Cl
not listed: [1] | [4] | [6] | [7] | [8]
inactive: all other assays above

CCCCCCCCCCCCOCC1CO1 (stereo unspecified)
not listed: [8] | [10]
inactive: all other assays above

CCC(=O)O
not listed: [4] | [6] | [10] | [16] | [19]
inactive: all other assays above

C=C1C2CCC(C2)C1(C)C (stereo unspecified)
not listed: [1] | [4] | [6] | [10] | [20]
inactive: all other assays above
